Measurements from the supplement of paper PMC10849652.
About 7,900 targets were measured; listed, in parts, are those with a hit and a random draw of the rest. About 0.6% of all pairs of compound and target were hits.

What was measured:
Test in all cases: log2 fold change, soluble protein after heating vs DMSO (PISA); higher = thermal stabilisation; K562 cells, 10 uM, 30 min; active = over 0.2 and 3.5 SD of the protein, either way, in both replicates (recomputed)
[1] = compound: C#Cc1cccc(Nc2ncnc3cc(OCCOC)c(OCCOC)cc23)c1 [erlotinib]
Outline: (§1)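 Soluble protein was quantified by TMTpro 16plex LC-MS/MS after channel sums were equalised. It was obtained as the supernatant after 21,000xg for 90 min from pooled aliquots of K562 cells (2×10^6 cells/mL, 10 μM compound, 30 min) heated for 3 min across 48°C-58°C and extracted in PBS with 0.5% NP-40 at 4°C. Thermal stability values are relative to control samples and come from duplicates. They are given as log2 fold changes.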

[2] = compound: C/C(=N\NC(=O)C1=CC(=CC=C1)S(=O)(=O)N2CCOCC2)/C3=C(C=CC(=C3)Cl)O
Outline: as §1

[3] = compound: C1=CC(=C(C=C1Cl)C2=NC3=NC=CN=C3C(=N2)NC4=CC=NC=C4)F
Outline: as §1

[4] = compound: C1=CC(=CC=C1C2=NC3=C(N2)C=C(C=C3)C(=O)N)OC4=CC=C(C=C4)Cl
Outline: as §1

[5] = compound: C1=CC2=C(C=CC(=C2)/C=C\3/C(=O)NC(=NCC4=CC=CS4)S3)N=C1
Outline: as §1

[6] = compound: C1=CC2=NC=CN=C2C=C1/C=C/3\C(=O)NC(=O)S3
Outline: as §1

[7] = compound: C1=CC=C(C=C1)C2=NC(=C(N2)C3=CC=NC=C3)C4=CC(=C(C=C4)Cl)O
Outline: as §1

[8] = compound: C1=CC=C2C(=C1)C3=NNC4=CC=CC(=C43)C2=O
Outline: as §1

[9] = compound: C1CCN(C1)C(=O)NC2=CC=CC(=C2)NC3=NC=C(C(=N3)NCCC4=CN=CN4)Br
Outline: as §1

[10] = compound: C1CN(CCC1(CC2=CC=C(C=C2)Cl)N)C3=NC=NC4=C3C=CN4
Outline: as §1

Measured: log2 fold change

DNAJB12 (UniProt Q9NXW2)
inactive: [1] -0.039 | [2] -0.001 | [3] 0.003 | [4] 0.102 | [5] 0.004 | [6] 0.032 | [7] 0.006 | [8] -0.064 | [9] 0.044 | [10] 0.033

DHRS7B (UniProt Q6IAN0)
UniProt Q6IAN0, sequence (Q6IAN0 whole entry, looked up): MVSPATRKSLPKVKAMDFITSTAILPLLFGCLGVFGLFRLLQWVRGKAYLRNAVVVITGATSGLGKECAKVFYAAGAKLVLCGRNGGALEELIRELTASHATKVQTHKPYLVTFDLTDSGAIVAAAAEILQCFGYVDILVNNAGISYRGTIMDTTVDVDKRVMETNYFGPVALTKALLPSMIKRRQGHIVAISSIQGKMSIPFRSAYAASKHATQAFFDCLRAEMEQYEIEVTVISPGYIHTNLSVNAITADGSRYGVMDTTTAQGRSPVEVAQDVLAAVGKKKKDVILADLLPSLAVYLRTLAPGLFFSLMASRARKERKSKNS
inactive: [1] -0.039 | [2] 0.07 | [3] 0.011 | [4] 0.009 | [5] 0.027 | [6] 0.012 | [7] 0.144 | [8] 0.034 | [9] -0.037 | [10] 0.058

DTNBP1 (UniProt Q96EV8)
UniProt Q96EV8, sequence (Q96EV8 whole entry, looked up): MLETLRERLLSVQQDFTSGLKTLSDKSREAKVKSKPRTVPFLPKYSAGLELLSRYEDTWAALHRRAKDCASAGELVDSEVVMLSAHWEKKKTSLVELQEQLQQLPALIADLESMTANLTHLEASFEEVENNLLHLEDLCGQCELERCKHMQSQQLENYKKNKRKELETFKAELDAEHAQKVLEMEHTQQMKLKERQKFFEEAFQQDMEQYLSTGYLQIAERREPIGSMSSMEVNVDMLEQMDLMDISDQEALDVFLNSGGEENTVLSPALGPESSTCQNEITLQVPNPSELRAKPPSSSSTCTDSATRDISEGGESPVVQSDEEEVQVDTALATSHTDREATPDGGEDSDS
inactive: [1] 0.016 | [2] 0.028 | [3] 0.038 | [4] 0.03 | [5] 0.028 | [6] -0.038 | [7] -0.043 | [8] -0.043 | [9] -0.009 | [10] 0.002

DAB2 (UniProt P98082)
inactive: [1] 0.107 | [2] 0.112 | [3] 0.01 | [4] -0.035 | [5] 0.037 | [6] 0.008 | [7] 0.002 | [8] 0.019 | [9] -0.156 | [10] -0.006

CYBA (UniProt P13498)
UniProt P13498, sequence (P13498 whole entry, looked up): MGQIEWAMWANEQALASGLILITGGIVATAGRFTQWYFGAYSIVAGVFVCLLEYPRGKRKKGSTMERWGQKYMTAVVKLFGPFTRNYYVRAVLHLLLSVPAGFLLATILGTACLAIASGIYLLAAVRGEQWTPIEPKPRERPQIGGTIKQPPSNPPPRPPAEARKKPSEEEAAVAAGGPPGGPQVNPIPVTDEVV
inactive: [1] -0.075 | [2] 0.096 | [3] -0.005 | [4] 0.025 | [5] 0.042 | [6] 0.032 | [7] 0.03 | [8] -0.072 | [9] -0.012 | [10] -0.005

DDOST (UniProt P39656)
UniProt P39656, sequence (P39656 whole entry, looked up): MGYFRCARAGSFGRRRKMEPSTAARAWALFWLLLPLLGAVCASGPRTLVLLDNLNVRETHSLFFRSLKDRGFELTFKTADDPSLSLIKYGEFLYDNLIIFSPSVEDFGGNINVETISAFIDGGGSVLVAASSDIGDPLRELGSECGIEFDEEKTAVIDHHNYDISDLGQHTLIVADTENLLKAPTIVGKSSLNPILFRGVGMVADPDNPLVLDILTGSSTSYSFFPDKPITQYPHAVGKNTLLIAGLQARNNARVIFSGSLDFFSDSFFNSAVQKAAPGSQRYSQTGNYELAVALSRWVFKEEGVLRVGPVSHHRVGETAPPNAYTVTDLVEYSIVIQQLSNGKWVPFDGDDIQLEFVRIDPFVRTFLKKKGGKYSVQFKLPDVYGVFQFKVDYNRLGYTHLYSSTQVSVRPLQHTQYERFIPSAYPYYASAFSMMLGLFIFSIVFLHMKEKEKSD
inactive: [1] -0.033 | [2] 0.003 | [3] 0.004 | [4] -0.014 | [5] -0.085 | [6] 0.014 | [8] 0.012 | [9] -0.002 | [10] -0.003
active: [7] 0.253

FAM122A (UniProt Q96E09)
inactive: [1] 0.095 | [2] 0.073 | [3] 0.053 | [4] -0.025 | [5] -0.068 | [6] 0.051 | [7] -0.019 | [8] 0.03 | [9] 0.031 | [10] -0.075

DHPS (UniProt P49366)
UniProt P49366, sequence (P49366 whole entry, looked up): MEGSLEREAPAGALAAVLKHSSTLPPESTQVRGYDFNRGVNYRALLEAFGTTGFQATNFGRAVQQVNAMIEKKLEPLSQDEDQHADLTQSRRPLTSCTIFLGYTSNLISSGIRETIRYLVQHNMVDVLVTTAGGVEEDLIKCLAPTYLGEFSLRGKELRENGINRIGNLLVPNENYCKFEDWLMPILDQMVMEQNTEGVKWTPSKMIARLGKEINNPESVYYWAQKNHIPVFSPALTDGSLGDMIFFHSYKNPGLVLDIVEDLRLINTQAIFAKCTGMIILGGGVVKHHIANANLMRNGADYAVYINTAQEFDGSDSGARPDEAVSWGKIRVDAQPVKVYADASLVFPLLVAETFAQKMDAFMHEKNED
inactive: [1] 0 | [2] -0.01 | [3] 0.088 | [4] -0.002 | [5] -0.034 | [6] 0.033 | [7] 0.024 | [8] -0.004 | [9] -0.007 | [10] 0.021

EXOC8 (UniProt Q8IYI6)
UniProt Q8IYI6, sequence (Q8IYI6 whole entry, looked up): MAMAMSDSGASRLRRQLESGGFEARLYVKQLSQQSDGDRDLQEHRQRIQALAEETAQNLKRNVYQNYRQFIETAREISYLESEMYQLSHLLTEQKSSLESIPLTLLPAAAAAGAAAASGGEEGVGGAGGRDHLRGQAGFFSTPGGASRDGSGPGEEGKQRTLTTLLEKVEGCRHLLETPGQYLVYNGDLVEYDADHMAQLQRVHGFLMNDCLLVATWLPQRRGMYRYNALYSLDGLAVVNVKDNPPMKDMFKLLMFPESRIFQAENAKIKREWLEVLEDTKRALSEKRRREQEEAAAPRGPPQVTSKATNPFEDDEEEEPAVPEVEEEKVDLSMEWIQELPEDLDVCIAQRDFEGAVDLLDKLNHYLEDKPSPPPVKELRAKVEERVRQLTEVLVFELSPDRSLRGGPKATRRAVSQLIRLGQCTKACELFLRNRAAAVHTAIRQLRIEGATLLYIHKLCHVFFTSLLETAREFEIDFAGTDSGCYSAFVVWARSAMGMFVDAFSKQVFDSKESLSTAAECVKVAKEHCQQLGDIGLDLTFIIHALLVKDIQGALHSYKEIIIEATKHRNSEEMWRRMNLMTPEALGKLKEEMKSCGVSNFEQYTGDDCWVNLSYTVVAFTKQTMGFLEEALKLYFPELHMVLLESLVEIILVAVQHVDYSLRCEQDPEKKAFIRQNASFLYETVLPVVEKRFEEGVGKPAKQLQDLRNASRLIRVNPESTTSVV
inactive: [1] 0.048 | [2] 0.144 | [3] -0.042 | [4] -0.056 | [5] 0.05 | [6] 0.017 | [7] -0.012 | [8] 0.001 | [9] -0.053 | [10] -0.054

DNM2 (UniProt P50570)
inactive: [1] 0.042 | [2] 0.065 | [3] 0.01 | [4] -0.025 | [5] 0.046 | [6] -0.001 | [7] 0.019 | [8] 0.033 | [9] 0.015 | [10] -0.003

EXOC1 (UniProt Q9NV70)
inactive: [1] 0.057 | [2] 0.163 | [3] -0.104 | [4] -0.05 | [5] 0.17 | [6] 0.013 | [7] 0.051 | [8] 0.054 | [9] -0.044 | [10] -0.073

DMAC1 (UniProt Q96GE9)
inactive: [1] 0.041 | [2] 0.076 | [3] 0.128 | [4] -0.002 | [5] 0.059 | [6] -0.004 | [7] -0.04 | [8] -0.021 | [9] 0.008 | [10] 0.072

DCAF10 (UniProt Q5QP82)
UniProt Q5QP82, sequence (Q5QP82 whole entry, looked up): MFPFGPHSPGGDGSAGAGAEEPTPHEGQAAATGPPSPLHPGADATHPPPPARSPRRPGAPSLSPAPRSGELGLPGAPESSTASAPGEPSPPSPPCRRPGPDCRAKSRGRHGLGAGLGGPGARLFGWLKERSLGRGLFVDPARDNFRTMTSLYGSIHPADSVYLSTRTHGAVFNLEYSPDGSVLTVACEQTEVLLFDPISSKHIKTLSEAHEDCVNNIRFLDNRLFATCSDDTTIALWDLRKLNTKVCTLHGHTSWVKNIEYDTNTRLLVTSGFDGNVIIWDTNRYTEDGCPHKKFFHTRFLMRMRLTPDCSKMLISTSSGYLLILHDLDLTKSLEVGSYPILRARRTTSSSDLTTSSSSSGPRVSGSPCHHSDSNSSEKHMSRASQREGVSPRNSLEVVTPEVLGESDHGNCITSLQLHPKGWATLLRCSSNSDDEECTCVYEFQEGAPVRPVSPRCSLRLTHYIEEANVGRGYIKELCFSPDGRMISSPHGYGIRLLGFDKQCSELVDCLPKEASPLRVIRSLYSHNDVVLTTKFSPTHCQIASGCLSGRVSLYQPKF
inactive: [1] 0.01 | [2] 0.014 | [3] 0.021 | [4] 0.029 | [5] -0.038 | [6] 0.064 | [7] -0.077 | [8] -0.013 | [9] 0.029 | [10] 0.006

DDX5 (UniProt P17844)
inactive: [1] 0.13 | [2] 0.101 | [3] 0.072 | [4] 0 | [5] -0.003 | [6] -0.046 | [7] 0.059 | [8] -0.032 | [9] -0.061 | [10] -0.127

FAM160B1 (UniProt Q5W0V3)
inactive: [1] 0.034 | [2] 0.085 | [3] 0.012 | [4] -0.007 | [5] 0.019 | [6] 0.037 | [7] -0.005 | [8] 0 | [9] -0.035 | [10] -0.021

CWC27 (UniProt Q6UX04)
inactive: [1] 0.084 | [2] -0.023 | [3] 0.055 | [4] -0.049 | [5] 0.021 | [6] 0.02 | [7] 0.041 | [8] -0.102 | [9] -0.086 | [10] -0.053

CUX1 isoform 2 (UniProt Q13948)
inactive: [1] -0.025 | [2] 0.017 | [3] 0.012 | [4] 0.036 | [5] 0.014 | [6] -0.031 | [7] -0.043 | [8] 0.009 | [9] -0.009 | [10] -0.031

CUTA isoform 2 (UniProt O60888)
UniProt O60888, sequence (O60888 whole entry, looked up): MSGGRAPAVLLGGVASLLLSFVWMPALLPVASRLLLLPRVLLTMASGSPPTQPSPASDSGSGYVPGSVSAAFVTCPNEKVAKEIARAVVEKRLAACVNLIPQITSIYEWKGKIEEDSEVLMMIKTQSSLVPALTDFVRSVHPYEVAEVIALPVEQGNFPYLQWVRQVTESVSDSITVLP
inactive: [1] -0.01 | [2] -0.066 | [3] 0 | [4] 0.033 | [5] 0 | [6] 0.003 | [7] 0.091 | [8] -0.054 | [9] -0.1 | [10] -0.105

FAM177A1 isoform 2 (UniProt Q8N128)
UniProt Q8N128, sequence (Q8N128 whole entry, looked up): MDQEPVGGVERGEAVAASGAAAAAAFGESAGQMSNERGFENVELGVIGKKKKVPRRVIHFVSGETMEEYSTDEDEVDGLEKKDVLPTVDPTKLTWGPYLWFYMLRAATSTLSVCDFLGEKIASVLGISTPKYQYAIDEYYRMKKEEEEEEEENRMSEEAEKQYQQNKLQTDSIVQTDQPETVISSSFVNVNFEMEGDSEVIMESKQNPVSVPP
inactive: [1] 0.048 | [2] 0.042 | [3] 0.038 | [4] 0.023 | [5] 0.036 | [6] 0.02 | [7] 0.024 | [8] -0.037 | [9] 0.109 | [10] 0.044

ERLIN2 (UniProt O94905)
UniProt O94905, sequence (O94905 whole entry, looked up): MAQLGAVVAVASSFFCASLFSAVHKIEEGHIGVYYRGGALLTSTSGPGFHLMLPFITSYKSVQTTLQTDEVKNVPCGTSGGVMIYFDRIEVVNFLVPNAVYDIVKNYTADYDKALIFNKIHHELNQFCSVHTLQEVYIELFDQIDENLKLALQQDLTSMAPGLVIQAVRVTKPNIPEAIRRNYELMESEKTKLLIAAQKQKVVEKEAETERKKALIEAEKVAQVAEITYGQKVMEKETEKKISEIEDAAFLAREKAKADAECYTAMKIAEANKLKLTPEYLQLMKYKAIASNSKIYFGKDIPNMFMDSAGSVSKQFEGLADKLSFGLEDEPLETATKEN
inactive: [1] -0.073 | [2] -0.075 | [3] -0.054 | [4] -0.014 | [5] -0.012 | [6] 0.027 | [7] 0.021 | [8] -0.054 | [9] -0.002 | [10] -0.097

EMD (UniProt P50402)
UniProt P50402, sequence (P50402 whole entry, looked up): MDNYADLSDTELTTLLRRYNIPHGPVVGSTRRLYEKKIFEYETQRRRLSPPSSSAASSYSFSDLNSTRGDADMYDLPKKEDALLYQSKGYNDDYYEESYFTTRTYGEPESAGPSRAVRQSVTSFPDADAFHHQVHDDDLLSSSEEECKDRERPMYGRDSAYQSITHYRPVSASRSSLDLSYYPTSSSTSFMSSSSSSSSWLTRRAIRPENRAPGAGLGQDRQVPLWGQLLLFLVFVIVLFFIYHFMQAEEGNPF
inactive: [1] 0.025 | [2] 0.002 | [3] -0.078 | [4] 0.056 | [5] 0.008 | [6] 0.033 | [7] -0.011 | [8] -0.072 | [9] 0.031 | [10] 0.074

DDX11 (UniProt Q96FC9)
UniProt Q96FC9, sequence (Q96FC9 whole entry, looked up): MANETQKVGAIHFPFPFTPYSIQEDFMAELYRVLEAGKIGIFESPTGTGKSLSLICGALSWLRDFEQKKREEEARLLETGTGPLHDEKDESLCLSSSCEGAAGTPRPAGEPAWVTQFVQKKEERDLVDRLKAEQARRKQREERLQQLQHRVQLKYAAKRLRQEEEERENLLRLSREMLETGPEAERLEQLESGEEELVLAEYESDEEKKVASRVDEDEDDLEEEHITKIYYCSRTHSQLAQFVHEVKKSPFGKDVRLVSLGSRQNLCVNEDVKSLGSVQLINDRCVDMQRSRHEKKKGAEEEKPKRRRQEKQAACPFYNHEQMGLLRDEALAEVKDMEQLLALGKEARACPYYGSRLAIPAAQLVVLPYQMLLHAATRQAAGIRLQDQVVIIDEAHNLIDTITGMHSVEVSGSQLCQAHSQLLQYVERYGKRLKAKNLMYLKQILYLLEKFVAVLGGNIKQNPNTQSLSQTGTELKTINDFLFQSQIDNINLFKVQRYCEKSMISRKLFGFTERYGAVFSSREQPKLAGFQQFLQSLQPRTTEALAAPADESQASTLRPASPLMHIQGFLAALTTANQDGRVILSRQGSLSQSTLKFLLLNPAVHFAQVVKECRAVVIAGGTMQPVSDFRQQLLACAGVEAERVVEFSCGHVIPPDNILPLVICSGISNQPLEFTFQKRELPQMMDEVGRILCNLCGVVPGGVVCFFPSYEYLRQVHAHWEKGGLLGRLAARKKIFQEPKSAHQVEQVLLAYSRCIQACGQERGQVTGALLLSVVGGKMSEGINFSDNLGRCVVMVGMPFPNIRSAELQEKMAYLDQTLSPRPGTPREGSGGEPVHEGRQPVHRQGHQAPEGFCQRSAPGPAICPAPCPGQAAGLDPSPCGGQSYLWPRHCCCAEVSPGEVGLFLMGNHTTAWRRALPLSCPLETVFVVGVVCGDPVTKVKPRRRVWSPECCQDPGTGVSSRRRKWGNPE
inactive: [1] 0.019 | [2] -0.041 | [3] 0.087 | [4] 0.005 | [5] 0.029 | [6] 0.034 | [7] 0.215 | [8] -0.027 | [9] 0.032 | [10] 0.072

EEA1 (UniProt Q15075)
inactive: [1] 0 | [2] -0.016 | [3] 0.046 | [4] 0.003 | [5] 0.01 | [6] 0.046 | [7] -0.046 | [8] -0.031 | [9] 0.009 | [10] 0.05

ESYT1 isoform 2 (UniProt Q9BSJ8)
inactive: [1] 0.039 | [2] 0.081 | [3] -0.016 | [4] -0.05 | [5] 0.035 | [6] -0.069 | [7] -0.042 | [8] 0.043 | [9] -0.11 | [10] -0.092

EFL1 (UniProt Q7Z2Z2)
inactive: [1] 0 | [2] 0.051 | [3] 0.027 | [4] 0.002 | [5] 0.013 | [6] 0.002 | [7] 0.053 | [8] 0.043 | [9] 0.027 | [10] 0.013

ERCC2 (UniProt P18074)
inactive: [1] 0.04 | [2] 0.049 | [3] 0.2 | [4] 0.033 | [5] 0.041 | [6] -0.051 | [7] 0.014 | [8] -0.054 | [9] -0.005 | [10] 0.036

ERCC6 (UniProt Q03468)
inactive: [1] -0.036 | [2] 0.06 | [3] 0.028 | [4] -0.063 | [5] -0.096 | [6] -0.224 | [7] -0.052 | [8] 0.003 | [9] -0.065 | [10] 0.106
